Screening data from PubChem.
Sampled rows, rich in hits. Any-hit rate of the full collection: about 4%.
BoNT-A LC inh2 = BoNT/A light chain protease inhibitors, primary screen, biochemical, flow cytometry, MLPCN library. inhibition, % at 10 µM. hit rate 0.17% among 360,000. multiplex microsphere protease substrate cleavage. AID 588499, 2011
Anthrax LF inh2 = Bacillus anthracis LF protease inhibitors, primary screen, biochemical, multiplex microsphere, MLPCN library; Lethal factor (Bacillus anthracis), P15917; multiplex microsphere protease cleavage assay; inhibition, % at 10 µM; hit rate 0.12% among 360,000; AID 588501, 2011
DUSP3 inh = VHR1 phosphatase inhibitors, primary screen, biochemical, absorbance, uHTS. AID 1654, 2009. inhibition, % at 13.3 µM. recombinant VHR phosphatase, pNPP absorbance. hit rate 0.52% among 290,000; in the data active means inhibition above about 50%
Bead autofluor = compound fluorescence in toxin protease inhibitor counterscreen; compound autofluorescence counterscreen, microsphere flow cytometry; stronger effect = higher value; fluorescence intensity (no concentration beside the values); hit rate 3.1% among 360,000; AID 624483; in the data active means fluorescence intensity above about 16000; inconclusive means no clear call, values can overlap the other calls
BoNT F protease = BoNT/F light chain protease inhibitors, primary screen, biochemical, flow cytometry, MLPCN library; Botulinum neurotoxin type F light chain protease (Clostridium botulinum); Multiplex microsphere protease cleavage assay; inhibition, % at 10 µM; hit rate 0.22% among 360,000; AID 588497, 2011; in the data active means inhibition above about 35%, passing the limit was not always enough; inconclusive means no clear call, values can overlap the other calls
MazF activator = activators of E. coli MazEF toxin-antitoxin RNase, primary screen, biochemical, fluorescence, uHTS; FAM/BHQ RNA-DNA oligo cleavage fluorescence, 5 h; activation, % at 20 µM; hit rate 0.32% among 350,000; AID 504720, 2011; in the data active means activation above about 50%
Each line names hits and unclear results; the compound was inactive in the other large screens. Unless noted, no stated cut-off is given here; in the data, active means inhibition above about 30%; inconclusive means no clear call, values can overlap the other calls; inactive means below that.

Cc1ccc(-n2[nH]c(=O)c(-c3ccccn3)c2C)cc1	none
CN(c1ccccc1)c1nc2ccsc2c(=O)s1	Bead autofluor 21828
CC(CNC(=O)COC(=O)c1cccs1)c1ccccc1 (stereo not given)	none (no result: DUSP3 inh)
CCCCSc1nnc(-c2ccc(NC(=O)CCc3ccccc3)cc2)n1C	Bead autofluor 20381
CC(C)(C)c1nc(NCCN2CCOCC2)c2nnn(Cc3ccccc3Cl)c2n1	Bead autofluor 23490
CCCCOC(=O)Nc1cccc(Cl)c1C	Bead autofluor 21233
CCn1c(=O)n(CC)c2cc(N3CCCC3)c(NC(=O)c3ccc(C)cc3)cc21	DUSP3 inh 56.3
Cc1cc(C)n(C(=O)c2ccc(Cn3nc(C)c(Br)c3C)o2)n1	Bead autofluor 23364
NC(=O)c1ccsc1NC(=O)CS(=O)(=O)c1ccc(Cl)cc1	DUSP3 inh 56
OCC(Cc1ccc2c(c1)OCO2)C(CO)Cc1ccc2c(c1)OCO2 (stereo not given)	none
O=C1C(Cl)=C(N2CCOCC2)C(=O)N1c1ccc(Br)cc1	Anthrax LF inh2 30.4
CCOC(=O)c1cnc(-n2nc(C)cc2C)nc1NC	BoNT-A LC inh2 inconclusive, Anthrax LF inh2 inconclusive, Bead autofluor inconclusive, BoNT F protease inconclusive
CC(C)N1C(=O)S/C(=C/c2ccc3c(c2)n(C)c(=O)n3C)C1=O	none
Cc1ccc(S(=O)(=O)N2CN(CC3CCCO3)c3nc4ccccc4nc32)cc1 (stereo not given)	none
Cc1ccc2nc(N3C(=O)C(O)=C(C(=O)c4ccco4)C3c3cccs3)sc2c1 (stereo not given)	MazF activator 110
O=c1c2cc(N3CCOCC3)ccc2[nH]c(=S)n1CC1CCCO1 (stereo not given)	Bead autofluor 22212
COc1ccc2nc(NC(=S)N(C)C)sc2c1	Bead autofluor 23623
CCOc1cc(/C=C(\C#N)C(N)=O)ccc1OCc1c(C)no[n+]1[O-]	none
CCC(Oc1ccccc1F)C(=O)Nc1ccc2c(c1)n(C)c(=O)n2C (stereo not given)	BoNT F protease 38
COC(=O)CN(C)C(=O)c1ccc(OC)c(OC2CCN(C(C)C)CC2)c1	DUSP3 inh 57.0
COc1cc2c(cc1OC)C(C)N(S(=O)(=O)c1cn(C)cn1)CC2 (stereo not given)	none
CCOC(=O)C1CCN(Cc2ccccc2C(F)(F)F)CC1	none
CCN1C(=O)/C(=C\N2CCN(c3ccc(F)cc3)CC2)SC1=S	BoNT-A LC inh2 inconclusive, Bead autofluor 16210
Cc1cccc(C(=O)NCCNC(=O)c2cccnc2)c1	none
O=C(CCCN1C(=O)c2ccccc2C1=O)Nc1ccc(S(=O)(=O)N2CCOCC2)cc1	BoNT-A LC inh2 inconclusive, Bead autofluor 24200
COc1cc(-c2nnc(SCc3cc(=O)oc4cc(O)c(O)cc34)o2)cc(OC)c1OC	Bead autofluor 21137
CCCCn1c(O)c(C(C)=NCCCN(CC)CC)c(=O)[nH]c1=O	Bead autofluor 23379
CC1CCN(C(=O)c2cc(Cl)nc3ccccc23)CC1	none
CC(=O)Nc1cc2c(cc1C(=O)C(C)C)OCCO2	none
Cc1cccc(N2C(=O)CC(N3CCN(c4cccc(C(F)(F)F)c4)CC3)C2=O)c1 (stereo not given)	BoNT-A LC inh2 inconclusive, Bead autofluor 20300
CCOC(=O)c1cnc(-n2nc(C)cc2C)nc1N(CC)CC	BoNT-A LC inh2 inconclusive, Bead autofluor 18780
O=C(Nc1nnc(C2CC2)s1)c1cc(S(=O)(=O)N2CCN(c3ccccc3)CC2)ccc1Cl	none
Cc1ccc(S(=O)(=O)NC(=O)c2cccn2C)cc1	Bead autofluor 16326
Cc1nc(NCc2ccco2)c2c(C)c(C)sc2n1	Bead autofluor 16784
COc1ccccc1N1CCN(c2cc(=O)n(-c3ccc(Cl)cc3)c(=O)[nH]2)CC1	none
